Measured values reported in PubChem BioAssay (NCI).
This is part of a sample that, as a whole, favours compounds with a hit. Of some 83,000 tested, about 20% had one in any assay.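 Testing used 96-well plates and a 48-hour single-concentration exposure. Example: -40 means 40% of the starting cells died.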 Values without a mark were called inactive. The source made the active and inactive calls. The calls were made as follows: active = growth percent below 10; inactive = the rest.

Tests used:
Assay in all cases: NCI-60 one-dose screen, 48 h (100 = growth as untreated, 0 = no growth, -100 = all killed)
Details in all cases: 10 µM unless noted
[1] = tested on: BT-549 breast
[2] = tested on: MDA-MB-435 melanoma
[3] = tested on: SW-620 colon
[4] = tested on: MCF7 breast
[5] = tested on: HCT-116 colon
[6] = tested on: HCC-2998 colon
[7] = tested on: KM12 colon

Row | Compound | growth [1] | growth [2] | growth [3] | growth [4] | growth [5] | growth [6] | growth [7]
1 | Cn1c(SCC(=O)Nc2ccc(-c3nc4ccc([N+](=O)[O-])cc4[nH]3)cc2)nc2ccccc2c1=O | 27.8% | 93.4% | 87.3% | 45.3% | 70.9% | 84.6% | 65.5%
2 | COc1ccc(NC2=CC(=O)C(C)=C(C)C2=O)cc1 | 119% | 7.8% (active) | 101% | 71.9% | 80.6% | – | 101%
3 | Cn1ccnc1C(=O)/C=C/c1ccc(NC(=O)Nc2ccc(F)cc2)cc1 | 30.1% | 35.4% | 42.1% | 10.3% | 17.1% | 29.8% | 36.5%
4 | Clc1ccc2c(NCCCn3ccnc3)c3oc4ccc(Cl)cc4c3nc2c1 | 88.1% | 86.2% | 57% | 53.8% | 81% | 79% | 87.6%
5 | Cc1ccc(CNS(=O)(=O)/N=C2\NC(=O)NC2=C(Cl)Cl)cc1 | -8.68% (active) | 47.7% | 32.4% | 17.2% | 9.17% (active) | – | 24%
6 | COc1cc2nc(-c3ccc(Cl)cc3)cc(OCCCNCC3CCCO3)c2cc1OC (stereo not drawn) | 87.7% | 12.4% | 54.3% | 36% | 25.1% | 70.6% | 39.8%
7 | CCOc1ccc2nc(NC(=O)c3ccc(C(F)(F)F)cc3)sc2c1 | 98.5% | 96.6% | 103% | 98.6% | 102% | – | 103%
8 | O=C(Nc1nc2ccc(O)cc2s1)c1cccc(C(F)(F)F)c1 | 84.4% | 44.7% | 52.1% | 73.7% | 57.6% | – | 42.7%
9 | Cc1ccc2c(n1)C(=O)C(Cl)=C(Nc1cccc(C(C)C)c1)C2=O | 58.7% | -70.6% (active) | 28.3% | -56.7% (active) | 13.1% | – | 80%
10 | COc1ccc(CNS(=O)(=O)/N=C2\NC(=O)NC2=C(Cl)Cl)cc1 | -8.05% (active) | -3.14% (active) | 27.2% | 18.2% | 6.95% (active) | – | 17.1%
11 | CN1CCN(Cc2ccc(NC(=O)c3cncc(C#Cc4cnc5[nH]ncc5c4)c3)cc2C(F)(F)F)CC1 | 73.3% | 8.99% (active) | 11.5% | 52.6% | 12.4% | 45.7% | 6.81% (active)
12 | Clc1ccc(-c2cn3cc(Cc4ccc(Cl)c(Cl)c4)sc3n2)cc1 | 88.9% | 35% | 51.7% | 49.2% | 54% | 68.1% | 32.1%
13 | CCOC(=O)c1c(NC(=O)c2cccc(C(F)(F)F)c2)sc2cc(O)ccc12 | 89.7% | 104% | 103% | 46.6% | 91.7% | – | 95.5%
14 | CC(C)NC(=O)c1cc(-c2ccc(NC(=O)Nc3ccc(N4CCOCC4)c(C(F)(F)F)c3)cc2)nc2cccnc12 | 66.7% | – | 79.7% | 37.2% | 63.9% | 106% | –
15 | Cn1c(SCC(=O)c2cccs2)nc2ccccc2c1=O | 108% | 103% | 99.7% | 62.4% | 93.9% | – | 99.1%
16 | COc1ccc([C@@H]2c3[nH]c4ccccc4c3CC3C(=O)N(C4CCN(Cc5c(F)cccc5F)CC4)CC(=O)N32)c(OC)c1 (stereo partly drawn) | 30.4% [5.26 µM] | 60% [5.26 µM] | 64.6% [5.26 µM] | 42.4% [5.26 µM] | -15.2% [5.26 µM] (active) | – | 58.1% [5.26 µM]
17 | CC1=C(C)C(=O)C(Nc2ccccc2)=C(Cl)C1=O | 114% | 102% | 96.5% | 90.7% | 79.1% | – | 78.3%
18 | CS(=O)(=O)c1ccc(-n2cc(/C=C/C(=O)c3ccc(NC(=O)CO[N+](=O)[O-])cc3)c(-c3ccc(Cl)cc3)n2)cc1 | 103% | 104% | 114% | 84.4% | 103% | 93.4% | 107%
19 | COc1ccc(Cc2nn(CC(=O)N/N=C/c3ccc(Cl)cc3)c(=O)c3c(C)noc23)cc1 | 93.9% | 94.5% | 69% | 83.5% | 36.4% | – | 85.9%

Row | Compound | growth [1] | growth [2] | growth [3] | growth [4] | growth [5] | growth [6] | growth [7]
20 | O=C1[C@H]2Cc3c([nH]c4ccccc34)[C@@H](c3ccc(Br)cc3)N2C(=O)CN1C1CCN(Cc2ccccc2)CC1 | 93.4% | 36.9% | 33.5% | 6.48% (active) | 9.04% (active) | – | 36.7%
21 | COc1cccc(NC2=CC(=O)C(C)=C(C)C2=O)c1 | 127% | 7.25% (active) | 102% | 64.1% | 10.5% | – | 98.4%
22 | Cc1c(Nc2nnc(SCC(=O)Nc3sc4c(c3C#N)CCCC4)s2)c(=O)n(-c2ccccc2)n1C | 113% | 104% | 103% | 93.5% | 102% | 115% | 98%
23 | O=C(O)CCCCCN1C(=O)/C(=C/c2ccc(O)c(O)c2)SC1=S | 101% | 103% | 111% | 90.5% | 105% | 115% | 105%
24 | COc1cccc(COc2ccc(/C=C3/C(=O)Nc4cc(Cl)ccc43)cc2)c1 | 106% | 99.9% | 97.5% | 70.7% | 93.7% | 102% | 97.1%
25 | N/C(=N\c1nc2c(Cl)cc(Cl)cc2s1)C(Cl)(Cl)Cl | 110% | 75.6% | 60.6% | 24.8% | 51% | -1.09% (active) | 1.36% (active)
26 | CC(C)Sc1nc(Nc2ccc(S(N)(=O)=O)cc2)c(C#N)c(-c2ccc(F)cc2)n1 | 53.3% | 49.9% | 24.3% | 31.6% | – | 58.8% | 48.8%
27 | Cc1cc(C(=O)Nc2sc3c(c2C(N)=O)CCC(=O)C3)ccc1OCCN1CCCCC1 | 129% | 103% | 86.5% | 95.3% | 84.1% | – | 88.7%
28 | COc1ccc(C(=O)c2cc(C(=O)/C=C/c3c(Cl)cccc3Cl)c3cc(C)ccn23)cc1 | 119% | 99.6% | 95.5% | 98% | 99.8% | – | 100%
29 | COc1ccc(/C=N/NC(=O)c2[nH]c3ccc(Br)cc3c2-c2ccccc2)s1 | -15.9% (active) | -21.4% (active) | 18.2% | 6.97% (active) | -19.9% (active) | 26.8% | 3.72% (active)
30 | COC(=O)C(Cc1ccccc1)NS(=O)(=O)/N=C1\NC(=O)NC1=C(Cl)Cl (stereo not drawn) | 95.6% | 105% | 98.9% | 29.1% | 77.3% | 113% | 9.49% (active)
31 | CCN1C(=S)N(CC)C2C1N=C(SC)N2/N=C/C=C/c1ccccc1[N+](=O)[O-] (stereo not drawn) | 107% | 94.4% | 99.4% | 76.9% | 82.2% | 112% | 97.6%
32 | O=C(Oc1ccc2ccc(=O)oc2c1)c1ccc(Cl)cc1 | 101% | 109% | 102% | 94% | 98.5% | 102% | 108%
33 | O=C(N/N=C/c1ccc(Br)s1)c1[nH]c2ccc(Br)cc2c1-c1ccccc1 | -11.8% (active) | -5.5% (active) | 23.6% | 7.06% (active) | -14.2% (active) | 20.5% | 8.2% (active)
34 | CCOC(=O)c1sc(N)c(C(=O)OCC)c1C | 59.9% | 81.2% | 71.6% | 57.9% | 52.8% | – | 69.1%
35 | CSc1ccc2c(c1)N(C(=O)/C(C#N)=C/c1c[nH]c3ccccc13)c1ccccc1S2 | 55.8% | 11.7% | 34.5% | 23.1% | 24.3% | – | 24.5%
36 | CO/N=C1\CCc2c(sc(NC(=O)c3cccc(C(F)(F)F)c3)c2C(N)=O)C1 | 49.4% | 49.1% | 43.4% | 45.9% | 5% (active) | – | 56%
37 | CSCCC(C(=O)O)N1C(=O)/C(=C/c2ccc(O)c(O)c2)SC1=S (stereo not drawn) | 110% | 102% | 102% | 93.4% | 99.5% | 108% | 103%
